According to PubChem BioAssay (NCATS):
Records with an inconclusive call do not appear. Activity calls are given as the source filed them. Calls follow the shape of the dose curve; as a rule, active = well fitted curve in the direction sought with a large enough effect; inconclusive = small, poorly fitted or top-dose-only effect, or another doubt; inactive = no such curve, though single readings can be large; an effect the other way counts as inactive or inconclusive.

Columns and labels:
[1] = system: HACAT; assay: qHTS assay to identify novel small-molecules to repurpose for Merkel cell carcinoma treatment (AID 1296009); conditions: MCC and control cell lines, CellTiter-Glo viability, 72 h; at 44.8 µM (top of the series) unless noted; also: nearly all actives have a fitted effect of over 60% in size
Method in brief: (§1)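 Cell viability measured by CellTiter-Glo following 72 hr compound treatment at 37 degree celsius, with NPC and MIPE libraries tested in 8- and 11-point concentration series.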

[2] = system: NIH3T3; assay: as above; conditions: MCC and control cell lines, CellTiter-Glo viability, 72 h; at 44.8 µM (top of the series) unless noted
Method in brief: as §1

[3] = system: C33A; assay: Primary qHTS to identify gynecologic anti-cancer compounds using libraries of approved drugs and bioactive compounds (AID 1345084); conditions: Gynecologic cancer cell panel viability, ATPlite luminescence, 48 h; series mostly up to 57.5 µM; also: nearly all actives have a fitted effect of over 55% in size
Method in brief: (§2)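 In this quantitative HTS, cell killing is estimated from loss of ATP-dependent luciferase light. Cells see five compound concentrations over a 48 h exposure.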

[4] = system: CAOV3; assay: as above; conditions: Gynecologic cancer cell panel viability, ATPlite luminescence, 48 h; series mostly up to 57.5 µM
Method in brief: as §2

[5] = system: CASKI; assay: as above; conditions: Gynecologic cancer cell panel viability, ATPlite luminescence, 48 h; series mostly up to 57.5 µM
Method in brief: as §2

[6] = system: Es-2; assay: as above; conditions: Gynecologic cancer cell panel viability, ATPlite luminescence, 48 h; series mostly up to 57.5 µM
Method in brief: as §2

[7] = system: HeLa; assay: as above; conditions: Gynecologic cancer cell panel viability, ATPlite luminescence, 48 h; series mostly up to 57.5 µM
Method in brief: as §2

[8] = system: Hek293T; assay: as above; conditions: Gynecologic cancer cell panel viability, ATPlite luminescence, 48 h, control line for the selectivity index; series mostly up to 57.5 µM
Method in brief: as §2

[9] = system: JEG-3; assay: as above; conditions: Gynecologic cancer cell panel viability, ATPlite luminescence, 48 h; series mostly up to 57.5 µM
Method in brief: as §2

[10] = system: OV90; assay: as above; conditions: Gynecologic cancer cell panel viability, ATPlite luminescence, 48 h; series mostly up to 57.5 µM
Method in brief: as §2

[11] = system: PA-1; assay: as above; conditions: Gynecologic cancer cell panel viability, ATPlite luminescence, 48 h; series mostly up to 57.5 µM
Method in brief: as §2

[12] = system: SKOV3; assay: as above; conditions: Gynecologic cancer cell panel viability, ATPlite luminescence, 48 h; series mostly up to 57.5 µM
Method in brief: as §2

[13] = system: Tov-21-G; assay: as above; conditions: Gynecologic cancer cell panel viability, ATPlite luminescence, 48 h; series mostly up to 57.5 µM
Method in brief: as §2

[14] = system: Tov112D; assay: as above; conditions: Gynecologic cancer cell panel viability, ATPlite luminescence, 48 h; series mostly up to 57.5 µM
Method in brief: as §2

Measured: Potency

CC12CC(O)C(O)C=C1c1cc(O)cc(O)c1C(=O)O2 (centres undefined)
inactive: all assays above

CC(O)/C=C/C1(O)C(C)C(O)C(O[C@@H]2O[C@H](CO)[C@@H](O)[C@H](O)[C@H]2O)CC1(C)C (some centres undefined)
inactive: [1] inactive [at 17.4 µM] | [2] inactive [at 17.4 µM] | [3] | [4] | [5] | [6] | [7] | [8] | [9] | [10] | [11] | [12] | [13] | [14]

CC(=O)OC/C(=C/C(=O)O)CC[C@@H]1C(C)=CC(=O)[C@@H]2C(C)(C)CCC[C@@]12C
inactive: all assays above

CCC1OC(=O)C(C)CC(C)C(=O)/C(C)=C/C(C)C(=O)/C=C/C1(C)O (centres undefined)
inactive: all assays above

CC1(C)CC[C@]2(C(=O)O[C@@H]3O[C@H](CO)[C@@H](O)[C@H](O)[C@H]3O)CC[C@]3(C)C(=CCC4[C@@]5(C)C[C@@H](O)[C@H](O)[C@@](C)(CO)C5[C@H](O)C[C@]43C)C2C1 (some centres undefined)
inactive: [1] inactive [at 17.4 µM] | [2] inactive [at 17.4 µM] | [3] | [4] | [5] | [6] | [7] | [8] | [9] | [10] | [11] | [12] | [13] | [14]

COc1ccc(OC2OC(CO[C@@H]3O[C@@H](C)[C@H](O)[C@@H](O)[C@H]3O)C(O)C(O)C2O)cc1OC (some centres undefined)
inactive: [1] inactive [at 17.4 µM] | [2] inactive [at 17.4 µM] | [3] | [4] | [5] | [6] | [7] | [8] | [9] | [10] | [11] | [12] | [13] | [14]

C/C=C/C=C/C(=O)OC1CC/C=C/C(O)C(O)C(CCC)OC1=O (centres undefined)
inactive: all assays above

C/C=C(\C)C(=O)OCC1OC(OCC2OC(OC3(CO)OC(CO)C(O)C3O)C(O)C(O)C2O)C(O)C(O)C1O (centres undefined)
inactive: [1] inactive [at 17.4 µM] | [2] inactive [at 17.4 µM] | [3] | [4] | [5] | [6] | [7] | [8] | [9] | [10] | [11] | [12] | [13] | [14]

COc1cc(CC2COC(c3ccc(OC4OC(CO)C(O)C(O)C4O)c(OC)c3)C2CO)ccc1O (centres undefined)
inactive: [1] inactive [at 17.4 µM] | [2] inactive [at 17.4 µM] | [3] | [4] | [5] | [6] | [7] | [8] | [9] | [10] | [11] | [12] | [13] | [14]

CC1C2=CC(=O)OC2(O)CC2C1C(O)CC1C(C)(CO)CCCC21C (centres undefined)
inactive: all assays above

COCc1c(O)c(C(=O)O)c(C)c2c1OC(=O)c1c(C)cc(O)c(CO)c1O2
inactive: all assays above
